Screening results from PubChem.
SNCA expr inh: inhibitors of alpha-synuclein (SNCA) gene expression; HEK-293 SNCA-luciferase knock-in, luminescence, 24 h; actives 0.17% (n = 140,000); Potency, µM (titrated, usually from 57.2 µM), without a hit: at the top dose activity change, negative = inhibition, hits mostly inhibitors;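 further: potency means the concentration at half of the fitted maximal effect; plate controls were DMSO cells for no effect and cell-free wells for full effect; nearly all actives have a fitted effect of over 45% in size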
IP6K1 inh: inhibitors of human IP6K1 | Q92551 | IP6K1 kinase, ADP-Glo luminescence, 2 h; active compounds read low | activity change, % (series mostly up to about 58 µM) | actives 0.81% (n = 140,000); in the data active means activity change below about -25%
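ADP-Glo luminescence measures ADP made by human IP6K1 during a 2 h RT reaction with ATP/IP6 (mix at 1.3 mM/130 uM); top library doses 57.5 and 19.1 uM final.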
HEK293 viab: counter-screen for SNCA expression inhibitors: cell viability; HEK-293-SNCA-luc viability, GF-AFC fluorescence, 24 h; Potency, µM (highest dose often 57.1 µM), for inactives: at the highest dose activity change, negative = cytotoxicity, actives largely listed as cytotoxic; actives 0.12% (n = 150,000); AID 1671193;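 further: potency means the concentration at half of the fitted maximal effect; 0% = DMSO-treated cells and -100% = medium-only wells without cells; nearly all actives have a fitted effect of over 30% in size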
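HEK-293-SNCA-luc cells (1500/well) plated 24 h, then exposed 24 h to a dilution series; GF-AFC added 30 min at 37C, fluorescence 405/540 nm; normalised to medium-only and DMSO wells, Hill fit.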
GPT2 inh: inhibitors of human GPT2 alanine aminotransferase. Q8TD30. Recombinant GPT2, coupled pyruvate oxidase/HRP Amplex Red fluorescence. Potency, µM (top dose mostly 57.7 µM), for the others: top-dose activity change, negative = inhibition, most hits filed as inhibitors. actives 0.25% (n = 100,000); further: potency means the concentration at half of the fitted maximal effect; nearly all actives have a fitted effect of over 60% in size
Target sequence (Q8TD30 whole entry, looked up): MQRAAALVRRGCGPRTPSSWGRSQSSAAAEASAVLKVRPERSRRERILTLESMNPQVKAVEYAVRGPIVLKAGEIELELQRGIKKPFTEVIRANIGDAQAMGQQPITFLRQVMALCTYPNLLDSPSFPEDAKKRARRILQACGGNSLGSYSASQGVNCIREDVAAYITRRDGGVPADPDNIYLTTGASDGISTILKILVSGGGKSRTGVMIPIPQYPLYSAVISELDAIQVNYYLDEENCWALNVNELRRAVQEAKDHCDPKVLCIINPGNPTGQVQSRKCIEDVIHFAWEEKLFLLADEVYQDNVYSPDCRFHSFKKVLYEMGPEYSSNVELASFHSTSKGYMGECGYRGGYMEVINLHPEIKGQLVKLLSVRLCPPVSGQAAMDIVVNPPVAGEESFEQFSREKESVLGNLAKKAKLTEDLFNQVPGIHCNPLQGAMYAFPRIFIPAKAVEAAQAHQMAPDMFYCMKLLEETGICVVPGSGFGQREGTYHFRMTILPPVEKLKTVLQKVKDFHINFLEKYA
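Fluorescence of coupled pyruvate oxidase/HRP/Amplex Red system (50uM Amplex, 30 min, dark) reports pyruvate formed by GPT2. Enzyme reaction: 10ng/uL GPT2, 2mM L-alanine, 250uM a-KG, 30 min room temperature, pH 7.5; 50uM AOA control.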
IP6K1 inh cnf: human IP6K1 inhibition, confirmatory. shares compounds with IP6K1 inh. recombinant IP6K1 kinase, ADP-Glo luminescence, 2 h. Potency, µM (doses to about 49 µM), for the others: top-dose activity change, negative = inhibition, most hits filed as inhibitors. actives 13% (n = 1,200). AID 1645852; further: potency means the concentration at half of the fitted maximal effect; nearly all actives have a fitted effect of over 65% in size
The depositor's hits bear a star; i = inactive; ? = inconclusive; · = not tested or not shown; ! = a repeat was not active; [ ] = remark or other dose. Sampled rows, rich in hits. Any-hit rate of the full collection: about 1.1%. Unless noted, the call rests on the fitted dose curve; in most records, active means well fitted curve in the direction sought with a large enough effect; inconclusive means small, poorly fitted or top-dose-only effect, or another doubt; inactive means no such curve, though single readings can be large; an effect the other way counts as inactive or inconclusive. Unless noted, on the % scale 0 is the no-effect control and ±100 the full control effect.

SMILES	SNCA expr inh	IP6K1 inh	HEK293 viab	GPT2 inh	IP6K1 inh cnf
Cn1ncc2c(C(=O)NCc3ccc(F)cc3)cc(C(C)(C)C)nc21	-11%[87.6 µM]	7	4%[12.5 µM]	?	·
COc1ccccc1Nc1ccnc(N2CCCC(C(=O)NCC3CC3)C2)n1 (stereo not given)	-13%	-7	-6%[12.5 µM]	-11%	·
O=C(NCCc1noc(-c2ccccc2)n1)c1n[nH]c2c1CCCCCC2	11%	7	-23%	i	·
COc1ccc2nc(SCC(O)c3cccc(Br)c3)[nH]c2c1 (stereo not given)	11%	-44*	-3%	·	-19%
O=c1c(O)c(-c2ccc(O)c(O)c2)oc2cc(O)ccc12	20%	·	18%	?	·
O=C(c1ccc2oc(-c3ccncc3)nc2c1)N1CCCCC1	16%	-10	2%	-13%	·
COc1cccc(-c2ncc3c(n2)OCCN(c2ccccc2)C3=O)c1	?	-27*	-8%[87.6 µM]	-10%[88.5 µM]	?
O=C(CSc1oc(-c2ccco2)nc1S(=O)(=O)c1ccc(Cl)cc1)c1ccc(Cl)cc1	?	-27*	-9%	·	-13%
COc1cc2c(cc1OC)C(COc1ccc3c(C)cc(=O)oc3c1)N(C(=O)CC(C)C)CC2 (stereo not given)	14%	-9	3%	·	·
COCCNC(=O)c1ccc2c(=O)n(CCc3ccccc3)c(SCC(=O)CC(=O)OC)nc2c1	-20%	-25*	-3%	·	-10%
Cc1cc(C)c(Nc2ncnc3c2cnn3C)c(C)c1	-3%	-1	4%	·	·
COCCN(Cc1cccs1)S(=O)(=O)c1cc(-c2cc(C)no2)ccc1C	-25%	-33*	-4%	·	?
c1cc(OCCN2CCCCC2)cc(-c2n[nH]c3ccc(-c4ncn[nH]4)cc23)c1	-2%	-47*	-19%	5%	?
O=C(O)c1ccccc1Nc1cccc(C(F)(F)F)c1	-11%[25.6 µM]	-31*	13%[23.9 µM]	-6%	?
Cc1nn2c(=O)cc(COC(=O)c3ccc(F)cc3)nc2s1	71%	-27*	-5%	·	-13%
CCc1cc(N2CCC(Oc3ccccc3OC)(C(=O)O)CC2)nc(C)n1	15%	-32*	-5%	3%[11.5 µM]	-11%
COc1cccc(N2CCN(C(=O)CCC[C@H]3NC[C@@H]4C[C@H]3CN(Cc3ccccc3)C4)CC2)c1	-9%	-26*	3%	?	1%
COc1cccc(-c2nccc3c(=O)cc(N(C)C)oc23)c1	-3%[87.6 µM]	-12	0%[87.6 µM]	0%[88.5 µM]	·
CN(Cc1ccno1)Cc1cn(C)nc1-c1ccc(C2CCCCC2)cc1	-5%	-3	4%	i	·
Cc1ccc(C(=O)Oc2c(S(=O)(=O)c3ccccc3)c(C)nn2-c2ccccc2)cc1	9%	-22	0%	·	·
C[C@@H](CN(C)C)CN1c2ccccc2Sc2ccccc21	-22%[25.6 µM]	1	24%[23.9 µM]	i	·
Cc1ccc(NC(=O)c2cc(-c3ccc[nH]3)n[nH]2)cc1	43%	4	8%	i	-20%
NC(=O)COc1ccc(C(=O)N[C@@H]2CN(Cc3ccccn3)CCC[C@H]2O)cc1	-28%[87.6 µM]	9	-1%[87.6 µM]	-14%[88.5 µM]	·
Fc1ccc(Nc2nc(-c3cccc(Cl)c3)c3c(n2)-c2ccccc2OC3)c(F)c1	5%	-27*	5%	·	-7%
NC(=O)[C@H]1CCCCc2c1[nH]c1ccc(Cl)cc21	·	4	-5%[23.9 µM]	-12%[27.3 µM]	·
SMILES	SNCA expr inh	IP6K1 inh	HEK293 viab	GPT2 inh	IP6K1 inh cnf
Cc1ccc(NC(=O)c2oc3c(c2C)-c2[nH]ncc2CC3)c(Cl)c1	136%	-45*	14%	·	-18%
N[C@@H](Cc1cc(I)c(O)c(I)c1)C(=O)O	6%[25.6 µM]	-62*	-13%[23.9 µM]	?	-20%
Cc1ccccc1CNC(=O)c1sc2ncnc(N(C)C3CCCCC3)c2c1C	3%	-28*	-5%	·	-17%
COc1ccccc1-c1ccc(C(=O)N2CCC(C(=O)NCc3cccc(Cl)c3)CC2)cc1	12%	1	7%[12.5 µM]	-10%	·
Cc1ccc(S(=O)(=O)N2CCN(Cc3ccccc3Cl)CC2)cc1	22%	-56*	-6%	·	-8%
c1cn(-c2ccc(-c3nc(C4CCOC4)no3)cc2)cn1 (stereo not given)	10%	-28*	-6%	i[11.5 µM]	-14%
Cc1ccc2c(c1)cc1c(=O)n(Cc3cccc(Cl)c3)nc(C)n12	5%	-30*	9%	·	-7%
COc1ccccc1-c1cccc(CN2CCCC(C(=O)NCCc3ccc(F)cc3)C2)c1 (stereo not given)	?	0	-20%	-1%	·
Cc1cc(Nc2cccc(Cl)c2)nc2ccc(NC(=O)c3cccnc3)cc12	?	17	?	·	·
COc1ccccc1-c1nc(NCc2ccccc2)c2ccccc2n1	?	·	-29%	·	·
CCN(CC)CCNC(=O)c1c(C)[nH]c(/C=C2\C(=O)Nc3ccc(Cl)cc32)c1C	·	·	·	·	35%
NC(=O)c1cnc(N[C@@H]2CCCC[C@H]2N)nc1Nc1cccc(-n2nccn2)c1	·	-17	?	i	?
CN1CCN(c2ccc(-c3noc([C@@H]4CCCN4C4CCCCC4)n3)cn2)CC1	0%[87.6 µM]	-15	24%[87.6 µM]	i	·
NC(=O)c1cc(S(=O)(=O)NCC2CCC(C(=O)Nc3ccc(Cl)cc3)CC2)cs1 (stereo not given)	3%	1	11%	·	·
CCOC(=O)c1ccc(NC(=O)CSc2nnc(-c3ccncc3)n2-c2ccccc2)cc1	28%	-27*	0%	·	21%
CCCCOc1ccccc1C1CC(=O)Nc2cc(OC)c(OC)cc21 (stereo not given)	-2%	-3	-16%	·	·
Cn1ncc2c(C(=O)N3CCN(Cc4ccccc4)CC3)cc(-c3cccc(F)c3)nc21	·	10	·	·	·
O=C(Cc1cccc(Cl)c1)N1CCN(c2ccc3nnc(-c4ccccc4)n3n2)CC1	·	5	·	·	·
CN(C)c1cc(=O)c2ccnc(-c3cccc(C(F)(F)F)c3)c2o1	-11%[87.6 µM]	-33*	10%[87.6 µM]	5%[88.5 µM]	?
O=C(COc1ccc(F)cc1)NCc1ccc2c(c1)CCN2C(=O)c1ccc(F)cc1	12%	-14	-1%	·	·
NCCCNc1ccc(Nc2nccc(Nc3cc(C4CC4)[nH]n3)n2)cc1	·	-8	?	?	·
COc1ccc(-c2cn3c(n2)sc2cc(C(=O)NCc4cccs4)ccc23)cc1	133%	-3	-7%	·	·
Cc1ccc2c(c1)cc1c(=O)n(Cc3ccc(Cl)cc3)nc(C)n12	9%	-7	13%	·	·
CCN1CCN(Cc2ccc(NC(=O)c3ccc(C)c(NC(=O)c4cncc(-c5cccs5)c4)c3)cc2C(F)(F)F)CC1	·	-5	?	-9%	·
